High-throughput results: PubChem BioAssay, Center for Chemical Genomics, University of Michigan
Dicer inh: inhibitors of human Dicer processing of pre-microRNA; Q9UPY3; cat-ELCCA pre-miR-21 Dicer processing, chemiluminescence; active compounds read high; z-score at 25 µM; 47,000 tested, 6% active; in the data active = z-score above about 3, passing the limit was not always enough;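 also: plate controls were vehicle for no effect and no enzyme for full effect; higher signal means more uncleaved substrate so more Dicer inhibition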
* marks the source's active call; other numbers are inactive results. The sample as a whole holds a higher share of hits than the screen did.

SMILES	Dicer inh
CN1c2ccsc2C(=O)/C(=C\N=S(C)(=O)c2ccc(Cl)cc2)S1(=O)=O (configuration not stated)	0.98
Cc1nc(Nc2nc3ccccc3o2)nc(-c2ccc(Cl)cc2)c1C#N	0.38
COc1ccc(NC(=S)NCCCC2C=NNC2=O)cc1 (configuration not stated)	0.41
COC(=O)c1[nH]c2cscc2c(=O)c1C(=O)OC	2.6
CCn1c2ccccc2c2cc([N+](=O)[O-])ccc21	-0.68
COc1ccc2c(c1)CCc1sc(NC(C)=O)nc1-2	3.5*
CCOC(=O)CC1=Nc2ccccc2NC(=O)C1	0.09
CC(C)(C)NS(=O)(=O)c1ccc2c(c1)oc(=O)c1cc(S(=O)(=O)NC(C)(C)C)ccc12	-0.8
COc1ccccc1N1C(=O)CC(N2CCN(c3ccc(F)cc3)CC2)C1=O (configuration not stated)	0.32
Cc1onc(-c2c(Cl)cccc2Cl)c1C(=O)NNC(=O)Sc1ccccc1[N+](=O)[O-]	-0.64
CC(CN1CCOCC1)OC(=O)c1ccco1 (configuration not stated)	0.25
Cn1c2c(c(=O)n(C)c1=O)CN(CCc1ccccc1)CN2	-3.7
N/C(=N\N=C\c1ccccc1)N/N=C/c1ccccc1	0.94
O=C1NNC(c2ccccc2)C1c1ccccc1 (configuration not stated)	3.5*
COc1ccc(O)c(C2=NN3C(C2)c2ccccc2OC3c2ccc(OC)c(O)c2)c1 (configuration not stated)	1
CC(C)Sc1cc(C#N)c2cc(Br)ccc2n1	-0.14
O=C(NCc1ccccc1)N1c2ccccc2Sc2ccccc21	-0.87
O=C(Nc1ccc(F)cc1F)c1ccc2ncccc2c1	1.1
O=C(CSc1nnnn1-c1ccccc1)c1ccccc1	0.17
CCn1c[n+](CC(O)COc2ccc(F)cc2)c2cc(C)c(C)cc21 (configuration not stated)	1.5
CCCC1C(C#N)=C(N)Oc2n[nH]c(CC(=O)OCC)c21 (configuration not stated)	-3.5
O=C(O)CSCC(=O)Nc1ccc2c(c1)C(=O)OC2	-3.1
N#Cc1c(=N)nc2oc3ccccc3c3cc(-c4ccccc4)[nH]c1c23	0.72
CCCCN1C(=O)C2(/C(=C(/O)c3ccc4c(c3)CC(C)O4)C(=O)C(=O)N2CCOC)c2ccccc21 (configuration not stated)	4.9*
O=S(=O)(CCSc1ncn[nH]1)c1nc2ccccc2s1	4.6
SMILES	Dicer inh
C=CCn1c(SCC(=O)c2c(C)[nH]c3ccccc23)nnc1-c1ccccc1	1.1
CCOc1ccc(C(c2c[nH]c3ccccc23)c2c[nH]c3ccccc23)cc1	3.4*
COC(=O)c1ccccc1NC(=S)N(N)CCO	-0.19
Cc1cccc(S(=O)(=O)Nc2cccc(-c3cn4ccc(C)cc4n3)c2)c1	1.4
CCc1c(C)nc2nc(N)[nH]n2c1=O	0.42
CCCCCCCC(=O)Nc1nnc(Sc2ccnc3cc(Cl)ccc23)s1	-0.97
C=CCSC(=Nc1ccccc1)C(C#N)c1nc2ccccc2[nH]1 (configuration not stated)	1.3
CCOC(=O)c1c(C)n(-c2ccccc2)c2ccc(OC(=O)c3cccnc3SCC)cc12	-0.1
Cc1nc(-c2ccccc2)sc1C(=O)NNS(=O)(=O)c1c(C)c(C)c(C)c(C)c1C	1.2
Oc1ccccc1CNc1nc2ccccc2n1CCN1CCOCC1	4.1*
COc1oc(-c2ccc(F)cc2)nc1C(F)(F)F	4.7*
CCSc1nc2c(c(=O)n1CC)C1(CCCC1)Cc1ccccc1-2	1.3
N#Cc1c(C(F)(F)F)cc(-c2ccccc2)nc1SCC(=O)c1ccccc1	-0.73
O=C(Nc1ccc(OCc2ccccc2)cc1)Nc1ccccc1-c1nc2ccccc2[nH]1	-0.35
CCOCCCNC(=O)Cn1cnc2c1c(=O)n(C)c(=O)n2C	1.3
Cc1cccc(-c2nnc(-c3ccccc3)o2)c1	2.6
Cc1ccc(NC(=O)c2ccc(C(F)(F)F)cc2)c(OC(=O)c2ccc(C(F)(F)F)cc2)c1	-1.2
Cc1cccn2cc(-c3ccc(F)cc3)nc12	0.34
O=C(Nc1cccnc1)c1cc2n(n1)C(C(F)(F)F)CC(c1ccc(Br)cc1)N2 (configuration not stated)	4.7*
CCCCCCCCNC(C)C(O)c1ccc(SC(C)C)cc1 (configuration not stated)	33
CCOC(=O)c1c(NC(=O)C(C)Oc2ccc(OC)cc2)sc2c1CCC(C)C2 (configuration not stated)	2.7
Cc1cc(C)c(S(=O)(=O)Nc2ccc(Br)c3cccnc23)c(C)c1	2.7
CCOC(=O)C(=CNNC(=O)c1ccc(OC)cc1)C(=O)OCC	-0.5
C=CCSc1nnc2c3sc4nc(N5CCOCC5)c5c(c4c3ncn12)CC(C)(C)OC5	1.7
Cc1ccn2c(-c3csc(Nc4ccc(O)cc4)n3)c(C)nc2c1	7.1*
SMILES	Dicer inh
Cn1nc(-c2ccc(Br)s2)c(Br)c1C(F)(F)F	45*
Clc1cc(NCc2ccc3c(c2)OCO3)ccc1N1CCOCC1	6.9*
CSC1=NC(N)=C(C#N)C2(CCCCC2)C1C(N)=O (configuration not stated)	0.53
O=S(=O)(c1ccc2ccccc2c1)N1CCN(C2CCN(Cc3ccccc3)CC2)CC1	3.2*
CS(=O)(=O)c1ccc2nc(NC(=O)CCCC(=O)O)sc2c1	0.15
Fc1ccc(-c2nnc3ccc4ccccc4n23)cc1	-0.03
COc1ccc(-c2cnc3c(-c4ccccc4)c(C)nn3c2N)cc1OC	0.88
O=C1CC(c2ccccc2)CC(O)=C1C=Nc1ccc(Cl)cc1 (configuration not stated)	3*
CC1C(c2ccccc2)OCCN1C(=O)CCC(=O)N1CCOC(c2ccccc2)C1C (configuration not stated)	5.6*
CC1C/C(=N\Nc2cc(Cl)cc(Cl)c2)c2cc(Cl)ccc2S1 (configuration not stated)	1.4
